Screens from PubChem BioAssay.
TROY NFkB inh: inhibitors of TROY-driven NF-kB signaling, primary screen, Q293 LMP1-TROYcd cells, NF-kB luciferase, uHTS; inhibition, % at 10 µM; Q293 LMP1-TROYcd NF-kB luciferase reporter, 4 h; 360,000 compounds, 0.98% hits; AID 1347056, 2019;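 active = compounds whose plate-normalised and pattern-corrected inhibition of the luciferase reporter signal at the single screening dose is 50% or more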
TWEAK Fn14 block: inhibitors of TWEAK-Fn14 signaling, primary screen, luciferase reporter cells, uHTS; TWEAK-stimulated Fn14 reporter cells, luciferase luminescence, 8 h; 360,000 compounds, 2% hits; inhibition, % at 10 µM; in the data active = inhibition above about 50%
CF NFkB block: inhibitors of PAF-induced NF-kB signaling, primary screen, cell-based, GFP fluorescence, uHTS. KKLEB NF-kB-GFP reporter, GFP fluorescence overnight. inhibition, % at 5 µM. 360,000 compounds, 0.86% hits;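 active = at least 50% inhibition at 5 µM, scaled per plate between neutral and stimulator controls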;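 also: PAF is a Pseudomonas aeruginosa culture filtrate used as stimulus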
Peg3 prom inh: Peg3 promoter-driven luciferase inhibitors, primary screen, cell-based, HeLa, luciferase luminescence; HeLa PEG-Prom luciferase reporter, overnight; inhibition, % at 20 µM; 360,000 compounds, 1.7% hits; AID 588405, 2011;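 active = inhibition of at least 50% at 20 µM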
KKLEB tox: cytotoxicity in KKLEB CF airway cells, primary screen, cytotoxicity control for CF NF-kB inhibitor project, cell-based, uHTS, fluorescence assay plates; AID 602141, 2011; KKLEB CF airway cells viability, ATPlite luminescence, overnight; hits give low values; cells stimulated with P. aeruginosa culture filtrate; activity change (cytotoxicity), % at 5 µM; 360,000 compounds, 0.36% hits;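 active = corrected activity change at or below -50% at 5 µM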
HIF-2a inh: HIF-2a reporter inhibitors, primary screen, luminescence, 786-0 RCC cells; 786-0 RCC cells HIF-2a reporter, luciferase luminescence, overnight; inhibition, % at 18.8 µM; 360,000 compounds, 0.72% hits; AID 624352, 2012;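 active = inhibition of the luminescence signal of 40% or more relative to plate controls, in a single-dose primary screen at 18.75 µM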
Each line names hits and unclear results; the compound was inactive in the other large screens. Most compounds without a hit are left out; they make up all but 4% or so of the library.

N/C(=N\OC(=O)c1ccc(Cl)cc1Cl)c1ccccc1	TROY NFkB inh 63, TWEAK Fn14 block 91
CCOC(=O)c1c(CSCc2ccccc2)oc2ccc(O)c(CN(C)C)c12	none
COc1ccc(Br)cc1CN1CCN(Cc2c[nH]c3ccccc23)CC1	Peg3 prom inh 52
CC(=O)c1ccc(OCc2cc(C(=O)N(C)C(C)c3ccon3)no2)cc1 (centres undefined)	TWEAK Fn14 block 84
O=C(COc1ccc2ccccc2c1)N1c2ccccc2Sc2ccccc21	none
O=C(Nc1ccc(N2CCN(C(=O)c3ccccc3)CC2)c(Cl)c1)c1ccc(Br)o1	Peg3 prom inh 50
COc1ccc(OC)c(NC(=O)C2(C)CCN2C(=O)C2(c3ccc(Cl)cc3)CCC2)c1 (centres undefined)	none
CCC(Oc1ccccc1OC)C(=O)Nc1ccc2c(c1)OCCO2 (centres undefined)	TWEAK Fn14 block 59
COc1ccc(C2CC(c3ccccc3)=NN2C(=O)COC(=O)c2cccc(N)c2)cc1 (centres undefined)	none
O=C(Nc1ccccc1)C1=C[C@@H](c2csc3ccccc23)C[C@@H](OCc2ccc(CO)cc2)O1	TROY NFkB inh 76
NS(=O)(=O)c1ccc(NC(=O)COC(=O)Cn2cnc3ccccc3c2=O)cc1	none
CCC(=O)Nc1cccc(-c2cc3ccccc3oc2=O)c1	TROY NFkB inh 63, TWEAK Fn14 block 60
Cc1cccc(NC(=O)CN(C2=NC3CS(=O)(=O)CC3S2)c2ccccc2F)c1 (centres undefined)	none
O=C(COC(=O)c1ccc(O)cc1)Nc1cc(C(F)(F)F)ccc1N1CCOCC1	none
Cc1c(P(=S)(c2ccccc2)c2ccccc2)[n+]2ccccc2n1C/C=C/c1ccccc1	Peg3 prom inh 82.5
Cc1nc(C(=O)Nc2ccccc2Cl)cc2c1[nH]c1ccccc12	Peg3 prom inh 85
Cc1ccc(-c2csc(=Nc3cccnc3)n2CCCn2ccnc2)cc1C	TROY NFkB inh 51, TWEAK Fn14 block 84, CF NFkB block 75
Cc1nccc(-c2sc(-c3cccs3)nc2C)n1	TROY NFkB inh 59
CN(C)S(=O)(=O)c1cc(NC(=O)CSc2nn(-c3ccc(Cl)cc3)c(=S)s2)ccc1Cl	TWEAK Fn14 block 83
S=C1SCN(Cc2ccccc2)CN1Cc1ccccc1	none
CCOc1cc(/C=N/NC(=O)c2ccc(=O)n(C)c2)ccc1O	none
COc1ccc(-c2cc(C(F)(F)F)nc(S(=O)(=O)CCCC(=O)Nc3cc(C)on3)n2)cc1OC	TROY NFkB inh 52, TWEAK Fn14 block 96, CF NFkB block 102, Peg3 prom inh 111, KKLEB tox -75
CC1CCN(C2=NC(=O)/C(=C/c3cccc(O)c3)S2)CC1	none
Cc1ccc(C(C)C)c(OCc2ccc(C(=O)N/N=C/c3ccc(O)c(O)c3)cc2)c1	TWEAK Fn14 block 62, HIF-2a inh 72
C=CCC(O)(CC=C)CNC(=O)c1ccc(OC)c(OC2CCN(C(C)=O)CC2)c1	none
[O-][n+]1c(/C=C/c2ccccc2)ccc2ccccc21	TWEAK Fn14 block 66.3
COc1ccc(NC(=O)CN(C)C(=O)CCc2ccccc2)cc1	none
O=C(Nc1ccccc1)c1ccc(OC(=O)c2ccccc2)cc1	none
CCSC1=NCCN1C(=O)C(C)(C)Oc1ccc(Cl)cc1	none
O=C(CNC1CCCC1)Nc1ccc(N2CCCCCC2)cc1	none
O=C1NC(=S)SC1=Cc1ccc2c(c1)OCO2	none
COc1ccc(/C=C/C(=O)C(C(N)=O)=C2SCCS2)cc1	none
CCOC(=O)c1cc2sccc2n1CC(=O)N1c2ccccc2CC1C (centres undefined)	Peg3 prom inh 72
CC(C)C(=O)NC(c1cccc([N+](=O)[O-])c1)c1c(O)ccc2ccccc12 (centres undefined)	TROY NFkB inh 51
Cc1ccc(C(NC(=O)C2CCCCC2)c2c(O)ccc3ccccc23)cc1 (centres undefined)	Peg3 prom inh 54
CN(Cc1ccco1)c1ncnc2ccc(-c3ccc4c(c3)OCO4)cc12	none
COc1ccc(OCc2cccc(C(=O)Nc3ccc(CN4CCCCC4)cc3)c2)cc1	none
COc1ccc(C(=O)Nc2ccc3c(c2)OCCO3)cc1	TWEAK Fn14 block 50
Clc1ccc2oc3c(Cl)ncnc3c2c1	Peg3 prom inh 84
Cc1c(C)n2c(SCC(=O)NCc3ccc4c(c3)OCO4)nnc2[nH]c1=O	none
CC(=O)Nc1cc2c3c(c1)CC(=O)N3CCC2	none
NC(=S)N/N=C/c1coc2cc(Br)ccc2c1=O	none
Cc1cccnc1NC(=O)Nc1cccc2ccccc12	TROY NFkB inh 66, TWEAK Fn14 block 56
COc1cccc(CNCCNC(=O)c2ccco2)c1OC	none
COc1ccc(CN(C)C(C)C(=O)Nc2ccc(S(=O)(=O)N3CCCCC3)cc2)c(OC)c1 (centres undefined)	none
CC(=O)c1c(C)[nH]c(C(=O)OCCOc2ccccc2)c1C	TROY NFkB inh 61.6
CC(=O)Nc1ccc2c(c1)Cc1cc(N3C(=O)C=CC3=O)ccc1-2	Peg3 prom inh 98, HIF-2a inh 42
COc1cc(C(=O)Nc2nc(-c3ccc(Cl)cc3)c(C)s2)ccc1OCC(=O)Nc1ccc(F)cc1	KKLEB tox -58
N/C(=N\OC(=O)c1ccc(Cl)cc1Cl)c1ccc(Cl)cc1	TROY NFkB inh 67, TWEAK Fn14 block 71
CC(C)N1CCCC(C)(C(=O)Nc2nccc3ccccc23)C1 (centres undefined)	none
Cc1ccccc1-c1nc(-c2cccnc2)no1	none
CN(C(=O)CSc1nc2scc(-c3ccccc3)c2c(=O)[nH]1)c1ccccc1	none
O=C1Nc2ccc(Br)cc2/C1=C/C(=O)c1ccccc1	TWEAK Fn14 block 55, Peg3 prom inh 98
CCOc1ccc(OCc2cccc(C(=O)Nc3ccc(CN4CCCCC4)cc3)c2)cc1	Peg3 prom inh 50
COC(=O)c1c(NC(=O)COC(=O)CNC(=O)c2cccc(OC(F)F)c2)sc(C)c1C	none
